Experimental data reported in PubChem BioAssay AID1159580 (chemical genetic matrix, 2015).
Values joined by “and” are separate entries in the source; they are usually repeats but may differ in a detail not shown here. Equal entries are not always repeated. The campaign covered roughly 5,500 compounds. About 2,000 (36%) were called active. Roughly 18% stayed inconclusive and do not appear here. Cut-off read from the data, not from the text of the source: active = normalized growth mostly below about 0.91 (no sharp cut-off); inconclusive = no clear call, values can overlap the other calls; inactive = mostly above about 0.92. The list shows a part of the results.

Assay: chemical genetic growth profiling, strain panel (AID 1159580);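 note: tested at 20 µM; growth read once vehicle control cultures reached saturation at 30 °C; 1 = growth at the plate median or of vehicle wells; lower values mean less growth of the strain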
Details: S. cerevisiae deletion strains, growth OD

Measured: normalized growth

OC1C(O)C(O)C(O)C(O)C1O (stereo not given)
inactive: locus YAL013W, strain DEP1, active compounds read low 0.998 | locus YAL021C, strain ccr4, active compounds read low 0.996 | locus YAL026C, strain drs2, active compounds read low 1 | locus YAL030W, strain snc1, active compounds read low 0.997 | locus YBL061C, strain skt5, active compounds read low 0.998 | locus YBR009C, strain hhf1, active compounds read low 1.01 | locus YBR021W, strain FUR4, active compounds read low 1.08 | locus YBR023C, strain chs3, active compounds read low 0.997 | locus YBR171W, strain sec66, active compounds read low 1 | locus YBR229C, strain ROT2, active compounds read low 0.957 | locus YBR231C, strain swc5, active compounds read low 0.999 | locus YBR279W, strain paf1, active compounds read low 1 | locus YCL011C, strain gbp2, active compounds read low 1.01 | locus YCL016C, strain dcc1, active compounds read low 1.01 | locus YCL029C, strain bik1, active compounds read low 0.981 | locus YCL061C, strain MRC1, active compounds read low 0.996 | locus YCL069W, strain vba3, active compounds read low 0.999 | locus YCR088W, strain abp1, active compounds read low 1 | locus YDL005C, strain med2, active compounds read low 1 | locus YDL035C, strain GPR1, active compounds read low 1 | locus YDL040C, strain nat1, active compounds read low 1 | locus YDL074C, strain BRE1, active compounds read low 0.962 | locus YDL101C, strain DUN1, active compounds read low 0.989 | locus YDL134C, strain PPH21, active compounds read low 0.99 | locus YDL185W, strain tfp1, active compounds read low 0.966 | locus YDL192W, strain arf1, active compounds read low 0.977 | locus YDR001C, strain nth1, active compounds read low 0.998 | locus YDR069C, strain doa4, active compounds read low 0.999 | locus YDR101C, strain arx1, active compounds read low 0.976 | locus YDR137W, strain rgp1, active compounds read low 1 | locus YDR150W, strain NUM1, active compounds read low 0.99 | locus YDR159W, strain sac3, active compounds read low 0.993 | locus YDR162C, strain NBP2, active compounds read low 0.994 | locus YDR195W, strain ref2 0.984 | locus YDR297W, strain sur2, active compounds read low 1 | locus YDR318W, strain mcm21, active compounds read low 0.992 | locus YDR334W, strain swr1, active compounds read low 0.994 | locus YDR335W, strain msn5, active compounds read low 1 | locus YDR388W, active compounds read low 0.989 | locus YDR392W, strain spt3, active compounds read low 0.999 | locus YDR502C, strain sam2, active compounds read low 0.986 | locus YEL003W, strain gim4, active compounds read low 1.01 | locus YEL037C, strain rad23, active compounds read low 1 | locus YEL061C, strain CIN8 (second series), active compounds read low 1 | locus YEL061C, strain CIN8, active compounds read low 0.983 | locus YER015W, strain faa2, active compounds read low 0.993 | locus YER016W, strain bim1, active compounds read low 0.991 | locus YER110C, active compounds read low 0.982 | locus YER111C, strain swi4, active compounds read low 1 | locus YER155C, strain BEM2 (second series), active compounds read low 1.01 | locus YER155C, strain BEM2, active compounds read low 0.999 | locus YER167W, strain BCK2, active compounds read low 0.995 | locus YFR010W, strain ubp6, active compounds read low 1 | locus YGL078C, strain dbp3, active compounds read low 0.973 | locus YGL086W, strain mad1, active compounds read low 0.979 | locus YGL167C, strain pmr1, active compounds read low 1 | locus YGL173C, strain kem1, active compounds read low 1.01 | locus YGL227W, strain vid30, active compounds read low 1.01 | locus YGL240W, strain doc1, active compounds read low 0.989 | locus YGL248W, strain PDE1, active compounds read low 0.969 | locus YGL253W, strain hxk2, active compounds read low 1 | locus YGR135W, strain pre9, active compounds read low 1.02 | locus YGR252W, strain gcn5, active compounds read low 0.924 | locus YHR013C, strain ard1, active compounds read low 1 | locus YHR027C, strain rpn1, active compounds read low 1 | locus YHR030C, strain SLT2, active compounds read low 0.975 and 1 | locus YHR079C, strain IRE1 (second series), active compounds read low 0.99 | locus YHR079C, strain IRE1, active compounds read low 0.973 | locus YHR094C, strain hxt1, active compounds read low 0.996 | locus YHR129C, strain ARP1, active compounds read low 0.993 | locus YHR142W, strain chs7, active compounds read low 1.01 | locus YHR200W, strain rpn10, active compounds read low 0.971 | locus YIL066C, strain RNR3, active compounds read low 0.979 | locus YIL073C, strain SPO22, active compounds read low 0.994 | locus YIL125W, strain kgd1, active compounds read low 0.98 | locus YIR030C, strain dcg1, active compounds read low 0.995 | locus YJL092W, strain hpr5, active compounds read low 1 | locus YJL095W, strain BCK1 (second series), active compounds read low 1 | locus YJL095W, strain BCK1, active compounds read low 0.991 | locus YJL115W, strain asf1, active compounds read low 1 | locus YJL129C, strain trk1, active compounds read low 1.02 | locus YJL134W, strain LCB3, active compounds read low 0.995 | locus YJL154C, strain vps35, active compounds read low 1 | locus YJL164C, strain tpk1, active compounds read low 0.999 | locus YJL166W, strain qcr8, active compounds read low 1.01 | locus YJL168C, strain set2, active compounds read low 0.998 | locus YJL187C, strain SWE1 (second series), active compounds read low 0.97 | locus YJL187C, strain SWE1, active compounds read low 1.01 | locus YJR043C, strain POL32, active compounds read low 0.995 | locus YJR066W, strain TOR1, active compounds read low 0.956
